A number with no mark means an inactive call.

The target in this test is NADPH oxidase 2 (Homo sapiens) (UniProt P04839). Put plainly: compounds shifting NOX2 Amplex Red fluorescence – cell-based, HEK293-NOX2, PMA-stimulated, NOX inhibitor project, primary screen (AID 1159). Note: test concentration not given here. As to conditions: 45 min, higher = more signal, called active from +8 up or from −8 down.
Chain of NADPH oxidase 2 (Homo sapiens) (P04839 whole entry, looked up): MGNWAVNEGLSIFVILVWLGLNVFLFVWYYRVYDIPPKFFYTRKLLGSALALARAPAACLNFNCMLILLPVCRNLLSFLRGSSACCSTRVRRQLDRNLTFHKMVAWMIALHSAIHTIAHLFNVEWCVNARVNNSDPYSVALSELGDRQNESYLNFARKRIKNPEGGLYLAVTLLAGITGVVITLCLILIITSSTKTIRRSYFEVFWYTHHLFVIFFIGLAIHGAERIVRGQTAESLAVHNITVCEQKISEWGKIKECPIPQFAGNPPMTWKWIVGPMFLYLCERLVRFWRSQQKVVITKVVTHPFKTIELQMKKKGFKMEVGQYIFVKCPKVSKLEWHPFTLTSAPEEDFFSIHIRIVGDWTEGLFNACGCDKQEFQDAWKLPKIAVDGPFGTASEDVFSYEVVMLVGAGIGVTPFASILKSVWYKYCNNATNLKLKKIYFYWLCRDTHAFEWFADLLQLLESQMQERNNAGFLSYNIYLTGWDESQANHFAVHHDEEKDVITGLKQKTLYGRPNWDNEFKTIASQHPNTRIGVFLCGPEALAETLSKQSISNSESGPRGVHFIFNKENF
Take `COc1cc2c(cc1O)C(C1CC1)N(Cc1cc3c(cc1Br)OCO3)CC2` (stereo unspecified): the z-score is -6.19. In the case of `C=C(CCCC)C(=O)CC[C@H](OC(C)=O)c1cccc(OCCO)c1` it was -1.94; in that of `C=CC[C@]1(C(=O)N2CCCCC2)N=C(c2ccc(OCCCO)cc2)O[C@H]1c1ccccc1`, 0.186. In the case of `COCCOC(=O)N1C(=O)[C@@]2(c3cc(C#CCCO)ccc31)[C@H](C(=O)N1CCN(c3ncccn3)CC1)[C@H]1C(=O)O[C@H](c3ccccc3)[C@H](c3ccccc3)N1[C@@H]2c1ccccc1OCCO` it was 1.45.

On to `COCCOC(=O)N1C(=O)[C@@]2(c3cc(C#CCCO)ccc31)[C@H](C(=O)N1CCc3cc(OC)c(OC)cc3C1)[C@H]1C(=O)O[C@H](c3ccccc3)[C@H](c3ccccc3)N1[C@@H]2c1ccc(O)cc1`, for which the z-score is 1.26. Regarding `CCCCN1CC=CC23O[C@@H]4/C=C\CCC(C)OC(=O)C4[C@H]2C(=O)N(CCCCCO)[C@@H]3C1=O` (stereo partly specified), the z-score is 0.395.

For the compound `C=CCN1C(=O)[C@@]2(O[C@@H](CCO)[C@H]([Si](C)(C)c3ccc(OC)cc3)[C@H]2C)c2cc(NC(=O)c3ccc(OC)cc3)ccc21`, the z-score is -3.81. `CC(=O)n1cc(C(O)C2C=CC3C(=O)N(C)C(=O)C3N2Nc2ccccc2)c2ccccc21` (stereo unspecified): the z-score is -1.57. `Cc1ccc(C(C)CC(O)C2C=CC3C(=O)N(c4ccccc4)C(=O)C3N2Nc2ccc([N+](=O)[O-])cc2)o1` (stereo unspecified): the z-score was 0.414.

For the compound `[N-]=[N+]=NCc1ccccc1[C@H]1OC(c2ccc(OCCCO)cc2)=N[C@@]1(Cc1ccccc1)C(=O)NCc1ccccc1`, the z-score is 1.08. Consider `COc1ccc([Si](C)(C)[C@@H]2[C@@H](CCO)O[C@]3(C(=O)N(Cc4ccc(N5C(=O)COc6ccccc65)cc4)c4ccccc43)[C@H]2C)cc1`, for which the z-score is 0.506. The same measure for `CN(C)CCCNC(=O)[C@@]1(C)c2ccccc2C(=O)N(Cc2cc(F)cc(C(F)(F)F)c2)[C@H]1c1ccc(CO)cc1`: -0.655; for `C=C(COC)/C(=C/C[C@@H](OC(C)=O)c1ccc(OCCO)cc1)c1cc(C(=O)OC)ccc1OC`: -0.0514; for `CCCC[C@@H]1C[C@H]1[C@@H](NC(=O)c1ccco1)c1ccc(Cl)cc1`: -1.72. The same measure for `CC1CC/C=C\[C@H]2OC34C=CCN(Cn5nnc6ccccc65)C(=O)[C@H]3N(C(CO)C(C)C)C(=O)[C@@H]4C2C(=O)O1` (stereo partly specified): 1.09; for `[N-]=[N+]=Nc1ccccc1[C@H]1OC(c2ccc(OCCCO)cc2)=N[C@@]1(Cc1ccccc1)C(=O)O`: -0.0311.

As to `O=C1C2C=CC(C(O)C(c3ccccc3)c3ccccc3)N(n3cnnc3)C2C(=O)N1Cc1ccccc1` (stereo unspecified), the z-score is 0.67. In the case of `CN1C(=O)C2C=CC(C(O)Cc3ccccc3)N(Nc3ccccc3)C2C1=O` (stereo unspecified) it was -1.57; in that of `NC(=O)[C@@H]1[C@H]2C(=O)O[C@H](c3ccccc3)[C@H](c3ccccc3)N2[C@H](c2ccc(O)cc2)[C@@]12C(=O)Nc1ccc(C#CC3(O)CCCCCC3)cc12`, 0.834. The same measure for `COCCOC(=O)N1C(=O)[C@@]2(c3cc(C#Cc4ccc(OC)cc4)ccc31)[C@H](C(=O)N1CCCCCCC1)[C@H]1C(=O)O[C@H](c3ccccc3)[C@H](c3ccccc3)N1[C@@H]2c1ccc(OCCO)cc1`: 0.453. In the case of `CCOC(=O)C[C@H]1[C@H](OC(=O)Cc2ccc3c(c2)OCO3)[C@@H](NC(=O)c2ccc(-c3ccccc3)cc2)c2cc(OCCCO)ccc2N1C(=O)Cc1ccc(OC)cc1` it was -1.35.

On to `O=C1[C@H]2C=C(Br)[C@H](C[C@@H]2c2ccccc2)[C@@]12CO2`, for which the z-score was 0.242. In the case of `CCOC(=O)[C@H]1C/C=C/C[C@H](C(=O)OCC)C(=O)O[C@H]2[C@@H](OC)O[C@H](CO)[C@@H](OC(=O)Nc3ccc(C#N)cc3)[C@@H]2OC1=O` it was -0.311; in that of `COC(=O)C(CC#Cc1ccc2c(c1)[C@]1(C(=O)N2)[C@H](c2ccc(O)cc2)N2[C@H](c3ccccc3)[C@H](c3ccccc3)OC(=O)[C@H]2[C@@H]1C(=O)Nc1nc2ccccc2s1)C(=O)OC`, 2.11.

Consider `COc1ccc(C(O)C2C=CC3C(=O)NC(=O)C3N2Nc2ccccn2)cc1` (stereo unspecified), for which the z-score was -0.755. In the case of `C#CCN(CC1=CCCCC1)[C@H](c1ccccc1Br)[C@@H](O)Cc1ccccc1` it was -0.456.

The values are drawn from PubChem BioAssay.
